Results on 40 compounds are retold here after PubChem BioAssay (NCATS).

Inconclusive results are not listed. Calls of active or inactive are those of the source. The call rests on the fitted dose curve; in most records, active means well fitted cell-killing curve with a large enough effect; inconclusive means small, poorly fitted or top-dose-only effect, or effect the other way; inactive means no such curve, though single readings can be large or run the other way.
Potency means the concentration at half of the fitted maximal effect.

The assay in a line: Quantitative High-Throughput drug screen in 47 multiple myeloma cell lines against the NCATS MIPE library collection: MM1S_ATCC cell viability assay (AID 1918980). Further: nearly all actives have a fitted effect of over 45% in size. The conditions noted are these: MM1S myeloma viability, CellTiter-Glo ATP luminescence, 48 h; series mostly up to 45.8 µM. From the text:
PI: Beverly A. Mock Ph.D.
Laboratory of Cancer Biology and Genetics,
Center for Cancer Research, National Cancer Institute,
National Institute of Health, Bethesda, Maryland
Drug resistance and disease progression are common in multiple myeloma (MM) patients, underscoring the need for new therapeutic combinations. […] We hypothesized that effective combinations would reduce MYC expression and enhance p16 activity. […] These preclinical data identify potentially useful drug combinations for evaluation in drug-resistant MM and reveal potential mechanisms of combined drug sensitivity.
Described herein is the primary MIPE qHTS used to cherrypick compounds. Validated compounds were then further tested for potential synergistic activiy.
[1] Peat TJ, Gaikwad SM, Dubois W, Gyabaah-Kessie N, Zhang S, Gorjifard S, Phyo Z, Andres M, Hughitt VK, Simpson RM, Miller MA, Girvin AT, Taylor A, Williams D, D'Antonio N, Zhang Y, Rajagopalan A, Flietner E, Wilson K, Zhang X, Shinn P, Klumpp-Thomas C, McKnight C, Itkin Z, Chen L, Kazandijian D, Zhang J, Michalowski AM, Simmons JK, Keats J, Thomas CJ, Mock BA. Drug combinations identified by high-throughput screening promote cell cycle transition and upregulate Smad pathways in myeloma. Cancer Lett. 2023 Aug 1;568:216284. doi: 10.1016/j.canlet.2023.216284. Epub 2023 Jun 24. PMID: 37356470; PMCID: PMC10408729.
SEQUENCE No. (e.g., 1, 2, 3, etc.); […] (e.g., Cells, Incubation, Reagent, etc.); VALUE and DESCRIPTION.
1; Cells; 5 uL; white, solid bottom 1536-well Greiner assay plate.
2; Compounds; 23 nL; Kalypsis pin tool (Wako USA) equipped with a 1536-well pin head to transfer to the assay plates.
3; Incubation; 48 hours; 37C incubation.
4; Reagent;5uL; CellTiter Glo (Promega).
5; Detector; 425V; Luminescence; Viewlux PerkinElmer.
NOTES (numbers refer to Sequence numbers above)
1. The cell-based screening methods employed in this study were like those previously published. Briefly, the corresponding myeloma cell lines were screened in 1,536-well plates with 500 cells, 5-uL per well for inhibition of cell viability (assessed by measuring ATP levels with CellTiterGlo).
2. NCATS MIPE 4.0 library of approved and investigational drugs were added using the Kalypsis pin tool. Wells treated with DMSO only for 100% viability and media only for 0% viability were used as controls.
3. The assay plates were covered and incubated for 48 hours in a 37C, 5% CO2 incubator with controlled humidity.
4. After 48 hours, CellTilter-GloTM luminescent substrate mix (Promega) reagent was added to the assay plate and plates we incubated for 5 min at room temperature.
5. Signal was measured as median relative luminescence units on a ViewLux (PerkinElmer) multiplate reader.
[1] Heske CM, Davis MI, Baumgart JT, Wilson K, Gormally MV, Chen L, Zhang X, Ceribelli M, Duveau DY, Guha R, Ferrer M, Arnaldez FI, Ji J, Tran HL, Zhang Y, Mendoza A, Helman LJ, Thomas CJ. Matrix Screen Identifies Synergistic Combination of PARP Inhibitors and Nicotinamide Phosphoribosyltransferase (NAMPT) Inhibitors in Ewing Sarcoma. Clin Cancer Res. 2017 Dec 1;23(23):7301-7311. doi: 10.1158/1078-0432.CCR-17-1121. Epub 2017 Sep 12. PMID: 28899971; PMCID: PMC6636827.
With `CN(Cc1cnc2nc(N)nc(N)c2n1)c1ccc(C(=O)N[C@@H](CCC(=O)O)C(=O)O)cc1`, the Potency was 0.0187 µM (active).
To `COC(=O)Nc1nc2ccc(C(=O)c3cccs3)cc2[nH]1` belongs 0.0743 µM (active); to `CN1CCN(CCCN2c3ccccc3Sc3ccc(Cl)cc32)CC1`, 9.35 µM (active).
For the compound `NCCS(=O)(=O)O`, the Potency result was “inactive”.
As for `CC(CCc1ccc(O)cc1)NCCc1ccc(O)c(O)c1` (stereo not given), the Potency was 10.5 µM (active).
Take `NCCCCCC(=O)O`: the Potency was 16.6 µM (active).
For the compound `COc1cc2nc(N3CCN(C(=O)c4ccco4)CC3)nc(N)c2cc1OC`, the Potency was 20.9 µM (active).
With `CC12CC3CC(C)(C1)CC(N)(C3)C2`, the Potency was 18.7 µM (active).
To `COc1ccc2[nH]cc(CCNC(C)=O)c2c1` belongs 0.372 µM (active); to `O=c1c(O)c(-c2ccc(O)c(O)c2)oc2cc(O)cc(O)c12`, 26.4 µM (active); to `CC[C@@]1(O)C(=O)OCc2c1cc1n(c2=O)Cc2cc3c(CN(C)C)c(O)ccc3nc2-1`, 0.166 µM (active).
To `CN1CCN2c3ccccc3Cc3ccccc3C2C1` (stereo not given) belongs 13.2 µM (active); to `CS(=O)(=O)Nc1ccc([N+](=O)[O-])cc1Oc1ccccc1`, 16.6 µM (active); to `Cc1ccc(-c2cc(C(F)(F)F)nn2-c2ccc(S(N)(=O)=O)cc2)cc1`, 20.9 µM (active).
Take `CCc1cccc2c3c([nH]c12)C(CC)(CC(=O)O)OCC3` (stereo not given): the Potency result was “inactive”.
Take `O=C(Nc1ccc([N+](=O)[O-])cc1Cl)c1cc(Cl)ccc1O`: the Potency is 1.18 µM (active).
To `O=c1[nH]cc(F)c(=O)[nH]1` belongs 14.8 µM (active).
To `C[C@@H]1CC(=O)NN=C1c1ccc(NN=C(C#N)C#N)cc1` belongs 23.5 µM (active); to `CCCCc1oc2ccccc2c1C(=O)c1cc(I)c(OCCN(CC)CC)c(I)c1`, 2.35 µM (active).
Next, `CN(C)CCCN1c2ccccc2CCc2ccc(Cl)cc21`: 0.743 µM (active).
For `CC(C)(Oc1ccc(C2CC2(Cl)Cl)cc1)C(=O)O` (stereo not given), the Potency was 9.59 µM (active).
With `CC(C)C(=O)Nc1ccc([N+](=O)[O-])c(C(F)(F)F)c1`, the Potency is 1.66 µM (active).
To `Cc1ccccc1N1C(=O)c2cc(S(N)(=O)=O)c(Cl)cc2NC1C` (stereo not given) belongs “inactive”.
Next, `CC1(CN2CCC(n3c(=O)[nH]c4ccccc43)CC2)OCc2ccccc2-n2cccc21` (stereo not given): 7.43 µM (active); `CC(C)NCC(O)COc1ccc(CCOCC2CC2)cc1` (stereo not given): 16.6 µM (active).
For the compound `OCCN1CCN(CCCN2c3ccccc3Sc3ccc(C(F)(F)F)cc32)CC1`, the Potency was 2.96 µM (active).
For the compound `CN(C)C(=N)N=C(N)N`, the Potency entry was “inactive”.
To `CC[N+](CC)(CC)CCOc1cccc(OCC[N+](CC)(CC)CC)c1OCC[N+](CC)(CC)CC` belongs “inactive”; to `COc1cc2nc(N(C)CCCNC(=O)C3CCCO3)nc(N)c2cc1OC` (stereo not given), “inactive”; to `CN1CCC(=C2c3ccccc3C=Cc3ccccc32)CC1`, 14.8 µM (active).
To `Nc1c2c(nc3ccccc13)CCCC2` belongs 11.8 µM (active).
To `CN(C)CCOC(c1ccccc1)c1ccccc1` belongs 10.5 µM (active).
Consider `CN(C)C(=O)C(CCN1CCC(O)(c2ccc(Cl)cc2)CC1)(c1ccccc1)c1ccccc1`, for which the Potency was 20.9 µM (active).
Next, `NC(=O)OCC(COC(N)=O)c1ccccc1`: 5.9 µM (active); `CC(C)NCC(O)c1ccc(O)c(O)c1` (stereo not given): 0.166 µM (active).
On to `CCC1(c2ccccc2)C(=O)NCNC1=O`, for which the Potency was 1.05 µM (active).
To `CCOC(=O)c1ncn2c1CN(C)C(=O)c1cc(F)ccc1-2` belongs 18.7 µM (active); to `CN1CCC(=C2c3ccccc3CC(=O)c3sccc32)CC1`, 16.6 µM (active).
As for `Cc1cn([C@H]2C[C@H](N=[N+]=[N-])[C@@H](CO)O2)c(=O)[nH]c1=O`, the Potency was 3.32 µM (active).
Next, `Cn1c(=O)c2c(ncn2C)n(C)c1=O`: “inactive”.
